Five molecules from PubChem BioAssay can be followed below.

The nature of assay [1]: polyglutamine-triggered caspase-3 activation inhibitors, cell-based (AID 1583). To be noted: polyglutamine-induced caspase-3 activation, cell assay; stronger effect = higher value;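 tested at 10 µM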.
Assay [2] is described as follows: suppressors of polyQ aggregation in yeast, 75Q-TubU reporter (AID 1593). To be noted: Yeast 75Q polyglutamine aggregation reporter.
Assay [3] in a line: rescue of polyQ-huntingtin neuronal dysfunction in worms, whole organism, C. elegans mechanosensory neurons, N-terminal huntingtin (AID 1599). To be noted: touch response, stronger effect = higher value.
Assay [4] in a line: inhibitors of mitochondrial cytochrome c release, biochemical, purified mitochondria (AID 1603).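 Note: mouse liver mitochondria challenged with calcium chloride; signal normalized to the plate average as 100%.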 To be noted: stronger effect = lower value.
A short description of assay [5]: inhibitors of polyQ protein aggregation (AID 1604). To be noted: polyglutamine-induced protein aggregation inhibition assay; stronger effect = higher value; tested at 2.5 µM.
Assay [6] in a line: enhancers of glutamate uptake in motor neurons, MN-1 cell line (AID 1612).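 Note: tested at 1 µM final; 0% = mean of DMSO vehicle wells on each plate; positive means more glutamate uptake than control and negative means less.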 The following applies: MN-1 motor neuron cells, stronger effect = higher value.
Assay [7] can be described thus: reducers of polyQ inclusions in PC12 cells, cell-based, NGF-treated PC12, GFPQ80 (AID 1614).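 Note: lower means fewer inclusions and 0 means no inclusions at all.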 The following applies: PC12 NGF-treated GFP-polyQ80 inclusion reduction.
Assay [8] in a line: suppressors of polyglutamine aggregation in yeast, 75Q-TubH (AID 1616). The following applies: S. cerevisiae 75Q-TubH polyglutamine aggregation suppression; stronger effect = higher value.
A short description of assay [9]: liver-stage malaria parasite growth inhibition, primary screen, cell-based, HepG2, luciferase luminescence, HepG2 viability (AID 624349).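 Note: 100% = mean of DMSO negative control wells on the same plate.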 The following applies: P. berghei liver stage in HepG2, luciferase luminescence, concentration not given here; parasite load remaining: stronger effect = lower value; viability: measured here: HepG2 viability without parasites.
Assay [10] is described as follows: differential killing of epithelial or mesenchymal cells, primary screen, imaging, PC-3E GFP, TEM4-18 mCherry, co-culture (AID 1345086;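 active = compounds killing one labelled cell type while sparing the other, by normalised counts and ratio limits, not self-fluorescent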;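 for all read-outs here: cells exposed to compound for 72 h before imaging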;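 for red/green cell ratio (normalised): normalised mesenchymal count divided by normalised epithelial count so high means epithelial killing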). To be noted: imaging cell counts, at 1 µM; for red/green cell ratio (normalised): actives lie on both sides, counts scaled to control wells, 1 = unselective.
Assay [11] in a line: sensitizers of A549 cells to miR-34 induction, primary screen, imaging, A549 dox-inducible miR-34, nuclei and caspase counts (AID 1347080;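 active = compounds whose cell count with miR-34 switched on is under 0.7 times the count with it off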). To be noted: A549 miR-34 inducible, Hoechst nuclei count, 48 h.
Setting [12] is: measured here: epithelial PC-3E GFP cell survival.
Setting [13] is: measured here: mesenchymal TEM4-18 mCherry cell survival.
The mark [14] stands for this setting: stronger effect = lower value, cell number ratio, induced over uninduced.
Setting [15] is: measured here: relative caspase fold change +Dox/-Dox.
[16] abbreviates: measured here: total cells with miR-34 induction, stronger effect = lower value.
[17] abbreviates: measured here: total cells without miR-34 induction.

Where “and” joins values, the source holds several entries; their conditions need not be identical. Equal values may be shown once. For some of these results: Entries with a potency or affinity are not part of this list. Calls of active or inactive are those of the source. Cut-off read from the data, not from the text of the source, unless noted: active = parasite load remaining mostly below about 12% (no sharp cut-off); inactive = mostly above about 10%.

In general, inhibition refers to the change of the read-out against control, counted positive when it falls. What is called viability is a read-out of living cells in per cent, often relative to untreated cells. With `NC[C@@H]1O[C@H](O[C@@H]2[C@@H](CO)OC(O[C@@H]3[C@@H](O)[C@H](N)C[C@H](N)[C@H]3OC3O[C@H](CN)[C@@H](O)[C@H](O)[C@H]3N)[C@@H]2O)[C@H](N)[C@@H](O)[C@@H]1O` (stereo not given in full), in assay [1], the inhibition was -14.5%. The same molecule registered a score in [2] of 0.97. The rescue above control in assay [3] stood at 4.93. In assay [4], the cytochrome c release ratio is 0.82. The inhibition of aggregation in assay [5] is 43.7%. Further, the glutamate uptake change in assay [6] was -6.09%. In [7], this molecule returned an inclusion score of 2. In addition, the aggregation suppression score in [8] was found to be 1.49. The parasite load remaining in assay [9] was 59.3% (inactive). Moreover, the viability in assay [9] amounted to 91.2%. In addition, the red/green cell ratio (normalised) in assay [10] was 0.97 (inactive). Also, the normalised cell number in assay [10] (setting [12]) amounted to 1.02; in assay [10] (setting [13]) it was 0.98. Further, the fold change in assay [11] (setting [14]) was 0.934 (inactive); in assay [11] (setting [15]), 0.542. The figures for the cell count in assay [11] (setting [16]) and in assay [11] (setting [17]) were 12000 and 12900, respectively.
As for `NC(=O)c1cc[n+](CC2=C(C(=O)O)N3C(=O)C(NC(=O)C(c4ccccc4)S(=O)(=O)[O-])C3SC2)cc1` (stereo not given), in [1], the inhibition is -4.99%. In assay [2], this molecule had a score of 0.99. Moreover, the rescue above control in assay [3] is -3.36. Moreover, the cytochrome c release ratio in assay [4] came to 0.92. The molecule further gave an inhibition of aggregation in assay [5] of 24.1%. Also, the glutamate uptake change in assay [6] is -27.4%. In addition, the inclusion score in assay [7] is 2. In [8], this molecule showed an aggregation suppression score of 1.42. For the same molecule, the parasite load remaining in assay [9] was 51% (inactive). Moreover, the viability in assay [9] came out at 86.8%. Also, the red/green cell ratio (normalised) in [10] was 0.99 (inactive). The normalised cell number in [10] (setting [12]) came to 1.08; in assay [10] (setting [13]), 1.07. The fold change in assay [11] (setting [14]) was 0.877 (inactive); in assay [11] (setting [15]), 3.65. The results for the cell count in assay [11] (setting [16]) and in assay [11] (setting [17]) were 11600 and 13200, respectively.
On to `CCN1CCN(C(=O)NC(C(=O)N[C@@H]2C(=O)N3[C@@H]2SC(C)(C)[C@@H]3C(=O)O)c2ccccc2)C(=O)C1=O` (stereo not given in full), for which the inhibition in assay [1] was -12.4%. Besides, the score in [2] was 1.33. In addition, the rescue above control in assay [3] is 11.4. Also, the cytochrome c release ratio in assay [4] was found to be 1. Further, the inhibition of aggregation in [5] turned out to be 57.7%. For the same molecule, the glutamate uptake change in assay [6] is 3.02%. In addition, in [7], the inclusion score stood at 2. This molecule registered an aggregation suppression score in assay [8] of 1.27. Moreover, in assay [9], the parasite load remaining was 83.4% (inactive) and 122% (inactive). The viability in [9] is 73% and 103%. In addition, in assay [10], the red/green cell ratio (normalised) was 1.25 (inactive). The normalised cell number was determined as 0.93 in assay [10] (setting [12]) and 1.17 in assay [10] (setting [13]). Further, the results for the fold change in assay [11] (setting [14]) and in [11] (setting [15]) were 0.831 (inactive) and 1.11, respectively. In addition, the cell count in assay [11] (setting [16]) worked out at 10100; in assay [11] (setting [17]), 12200.
As for `CC(=O)O[C@]1(C(C)=O)CCC2C3C[C@H](C)C4=CC(=O)CC[C@]4(C)C3CC[C@@]21C` (stereo not given in full), the inhibition in assay [1] was found to be 28.3%. Further, the score in [2] is 0.63. Moreover, in [3], the rescue above control worked out at 2.76. The cytochrome c release ratio in [4] is 1.2. The same molecule registered an inhibition of aggregation in assay [5] of 59.1%. In assay [6], the glutamate uptake change is 30.6%. In assay [7], this molecule returned an inclusion score of 2.5. The aggregation suppression score in [8] is 0.615. In addition, in [9], the parasite load remaining was 76.4% (inactive) and 20.6% (inactive). In assay [9], the viability is 71.8% and 85.5%. In assay [10], the red/green cell ratio (normalised) was 1.21 (inactive). Moreover, the normalised cell number was found to be 1.07 in assay [10] (setting [12]) and 1.3 in assay [10] (setting [13]). The fold change in assay [11] (setting [14]) is 0.945 (inactive); in [11] (setting [15]), 3.26. Further, the cell count in assay [11] (setting [16]) was found to be 8680; in assay [11] (setting [17]) it was 9190.
Turning to `CO[C@H]1C[C@H](O[C@H]2[C@H](C)[C@@H](OC3O[C@H](C)C[C@H](N(C)C)[C@H]3O)[C@@H](C)C[C@]3(CO3)C(=O)[C@H](C)[C@@H](O)[C@@H](C)[C@@H](C)OC(=O)[C@@H]2C)O[C@@H](C)[C@@H]1O` (stereo not given in full), in [1], the inhibition was 27%. This molecule came in with a score in assay [2] of 1.24. Further, the rescue above control in assay [3] came to 28.2. For the same molecule, the cytochrome c release ratio in [4] came to 0.97. In addition, the inhibition of aggregation in [5] is 7.94%. The glutamate uptake change in assay [6] was 5.06%. The molecule also came in with an inclusion score in [7] of 2. This molecule gave an aggregation suppression score in [8] of 1.24. Also, in [9], the parasite load remaining is 283% (inactive) and 48.5% (inactive). For the same molecule, in assay [9], the viability is 76% and 96.5%. Also, the red/green cell ratio (normalised) in [10] was 1.12 (inactive). Further, the normalised cell number in [10] (setting [12]) is 0.84; in assay [10] (setting [13]), 0.94. Besides, the fold change was 0.824 (inactive) in [11] (setting [14]) and 2.52 in assay [11] (setting [15]). The cell count in assay [11] (setting [16]) amounted to 10700; in assay [11] (setting [17]) it was 13000.
